PubChem BioAssay AID1159580 (chemical genetic matrix, 2015)
Hit rate of the full screen: of about 5,500 compounds, about 2,000 (36%) were called active. Inconclusive results (about 18%) are left out. No stated cut-off is given here; in the data, active means normalized growth mostly below about 0.91 (no sharp cut-off); inconclusive means no clear call, values can overlap the other calls; inactive means mostly above about 0.92. This is one part of the list.

Experiment: chemical genetic growth profiling, strain panel (AID 1159580);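 further: tested at 20 µM; growth read once vehicle control cultures reached saturation at 30 °C; 1 = growth at the plate median or of vehicle wells; lower values mean less growth of the strain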
Conditions: S. cerevisiae deletion strains, growth OD

Measured: normalized growth

COCCCOc1ccnc(CS(=O)c2nc3ccccc3[nH]2)c1C (stereo not drawn)
inactive: locus YHR030C, strain SLT2, hits give low values 0.94 | locus YHR079C, strain IRE1, hits give low values 0.93 | locus YJL095W, strain BCK1, hits give low values 0.913 | locus YJR066W, strain TOR1, hits give low values 0.907 | locus YLR113W, strain HOG1, hits give low values 0.909 | locus YNL183C, strain NPR1, hits give low values 0.879 | locus YOR231W, strain MKK1, hits give low values 0.93 | locus YPL256C, strain CLN2, hits give low values 0.897
